# Assays:
# Test in all cases: DAPPL (digital affinity profiling via proximity ligation, sequencing); 10 mM Tris-HCl pH 7.5, 50 mM NaCl, 1 mM DTT, 4% glycerol, room temperature, 30 min; GST-TFs on glutathione beads, 16-mer random dsDNA library, 0.1% formaldehyde crosslink after washing; high values mean tight binding
# [1] = target: T1, FLI1 (Homo sapiens, UniProt Q01543 1-452); conditions: protein: recombinant; tags: N-terminal GST; dsDNA, one strand shown
# T1 sequence: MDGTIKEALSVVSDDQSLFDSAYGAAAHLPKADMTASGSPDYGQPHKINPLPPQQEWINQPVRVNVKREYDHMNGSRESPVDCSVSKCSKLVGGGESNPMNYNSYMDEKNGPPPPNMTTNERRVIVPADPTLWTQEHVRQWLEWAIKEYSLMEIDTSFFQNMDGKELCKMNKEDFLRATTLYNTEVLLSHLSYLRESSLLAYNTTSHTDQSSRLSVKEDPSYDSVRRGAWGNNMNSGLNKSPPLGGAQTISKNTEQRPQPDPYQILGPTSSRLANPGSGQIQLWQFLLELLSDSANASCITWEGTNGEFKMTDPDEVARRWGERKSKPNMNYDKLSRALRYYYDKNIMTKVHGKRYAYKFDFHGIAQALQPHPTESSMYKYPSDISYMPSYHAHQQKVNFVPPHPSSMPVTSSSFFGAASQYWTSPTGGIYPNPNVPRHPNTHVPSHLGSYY
# Method in brief: (§1)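 A tag-only sample was pooled with DNA-barcoded human transcription factors that had been expressed in yeast as GST fusions and captured on glutathione beads. The pools were incubated for 30 min at room temperature with 200 nmole of a random double-stranded 16-mer DNA library in Tris/NaCl/DTT/glycerol buffer, then washed, crosslinked with 0.1% formaldehyde, proximity-ligated (BsaI/T4 ligase, 1 h, 37 °C), PCR-amplified and sequenced on an Illumina NextSeq500. Binding signal is each hexamer's read frequency for a factor divided by its frequency for the tag-only sample.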
# [2] = target: T2, ELK1 (Homo sapiens, UniProt P19419 1-428); conditions: protein: recombinant; tags: N-terminal GST; dsDNA, one strand shown
# T2 sequence: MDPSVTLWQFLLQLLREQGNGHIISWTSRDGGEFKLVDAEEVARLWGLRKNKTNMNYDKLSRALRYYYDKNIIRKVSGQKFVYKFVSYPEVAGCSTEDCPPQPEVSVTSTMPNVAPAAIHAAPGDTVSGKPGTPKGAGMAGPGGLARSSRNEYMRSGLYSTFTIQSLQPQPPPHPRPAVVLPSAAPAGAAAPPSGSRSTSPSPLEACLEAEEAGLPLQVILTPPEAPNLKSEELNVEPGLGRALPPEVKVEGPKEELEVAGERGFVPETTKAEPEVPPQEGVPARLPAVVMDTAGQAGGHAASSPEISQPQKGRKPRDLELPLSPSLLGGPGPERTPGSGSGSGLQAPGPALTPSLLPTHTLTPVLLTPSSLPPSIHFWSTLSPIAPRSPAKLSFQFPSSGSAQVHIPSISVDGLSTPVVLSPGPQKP
# Method in brief: as §1
# [3] = target: T3, GABPA (Homo sapiens, UniProt Q06546 1-454); conditions: protein: recombinant; tags: N-terminal GST; dsDNA, one strand shown
# T3 sequence: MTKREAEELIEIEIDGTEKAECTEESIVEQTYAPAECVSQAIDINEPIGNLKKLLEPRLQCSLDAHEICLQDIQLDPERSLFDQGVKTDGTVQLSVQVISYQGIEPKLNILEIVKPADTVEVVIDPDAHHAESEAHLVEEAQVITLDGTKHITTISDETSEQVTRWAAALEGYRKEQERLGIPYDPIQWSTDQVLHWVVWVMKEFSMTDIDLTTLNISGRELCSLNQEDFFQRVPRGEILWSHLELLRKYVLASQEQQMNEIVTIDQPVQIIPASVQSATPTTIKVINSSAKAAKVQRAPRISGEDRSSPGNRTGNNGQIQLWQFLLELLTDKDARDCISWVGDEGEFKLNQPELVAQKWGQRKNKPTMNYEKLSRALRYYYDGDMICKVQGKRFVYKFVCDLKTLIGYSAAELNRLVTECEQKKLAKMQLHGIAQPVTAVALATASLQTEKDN
# Method in brief: as §1
# [4] = target: T4, ERG (Homo sapiens, UniProt P11308 1-479); conditions: protein: recombinant; tags: N-terminal GST; dsDNA, one strand shown
# T4 sequence: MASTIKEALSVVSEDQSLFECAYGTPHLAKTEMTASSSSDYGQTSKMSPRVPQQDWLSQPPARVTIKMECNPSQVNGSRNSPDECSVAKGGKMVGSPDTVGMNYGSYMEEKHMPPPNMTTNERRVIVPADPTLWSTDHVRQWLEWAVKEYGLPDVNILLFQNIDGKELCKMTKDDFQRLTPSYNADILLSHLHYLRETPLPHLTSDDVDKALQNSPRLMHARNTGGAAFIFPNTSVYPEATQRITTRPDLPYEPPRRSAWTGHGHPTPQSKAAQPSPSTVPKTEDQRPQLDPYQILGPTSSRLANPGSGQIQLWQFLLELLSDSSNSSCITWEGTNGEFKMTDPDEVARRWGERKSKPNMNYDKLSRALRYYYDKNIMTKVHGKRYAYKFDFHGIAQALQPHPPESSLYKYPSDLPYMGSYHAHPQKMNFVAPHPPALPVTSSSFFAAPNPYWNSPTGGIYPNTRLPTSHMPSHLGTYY
# Method in brief: as §1
# [5] = target: ELF1 (Homo sapiens, UniProt P32519 1-619); conditions: protein: recombinant; tags: N-terminal GST; dsDNA, one strand shown
# Method in brief: as §1
# [6] = target: T5, EHF (Homo sapiens, UniProt Q9NZC4 1-300); conditions: protein: recombinant; tags: N-terminal GST; dsDNA, one strand shown
# T5 sequence: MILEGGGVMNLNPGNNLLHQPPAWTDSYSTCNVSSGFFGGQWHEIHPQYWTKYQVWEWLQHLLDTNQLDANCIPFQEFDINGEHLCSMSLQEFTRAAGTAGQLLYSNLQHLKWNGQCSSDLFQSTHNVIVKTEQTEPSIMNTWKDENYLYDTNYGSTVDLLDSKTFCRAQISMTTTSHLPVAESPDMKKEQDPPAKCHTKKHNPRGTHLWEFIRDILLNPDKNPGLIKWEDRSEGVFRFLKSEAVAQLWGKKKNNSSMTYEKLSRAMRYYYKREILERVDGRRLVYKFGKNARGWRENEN
# Method in brief: as §1
# [7] = target: SPI1 (Homo sapiens, UniProt P17947 1-270); conditions: protein: recombinant; tags: N-terminal GST; dsDNA, one strand shown
# Method in brief: as §1
# [8] = target: SPIB (Homo sapiens, UniProt Q01892 1-262); conditions: protein: recombinant; tags: N-terminal GST; dsDNA, one strand shown
# Method in brief: as §1
# [9] = target: T6, ELK3 (Homo sapiens, UniProt P41970 1-407); conditions: protein: recombinant; tags: N-terminal GST; dsDNA, one strand shown
# T6 sequence: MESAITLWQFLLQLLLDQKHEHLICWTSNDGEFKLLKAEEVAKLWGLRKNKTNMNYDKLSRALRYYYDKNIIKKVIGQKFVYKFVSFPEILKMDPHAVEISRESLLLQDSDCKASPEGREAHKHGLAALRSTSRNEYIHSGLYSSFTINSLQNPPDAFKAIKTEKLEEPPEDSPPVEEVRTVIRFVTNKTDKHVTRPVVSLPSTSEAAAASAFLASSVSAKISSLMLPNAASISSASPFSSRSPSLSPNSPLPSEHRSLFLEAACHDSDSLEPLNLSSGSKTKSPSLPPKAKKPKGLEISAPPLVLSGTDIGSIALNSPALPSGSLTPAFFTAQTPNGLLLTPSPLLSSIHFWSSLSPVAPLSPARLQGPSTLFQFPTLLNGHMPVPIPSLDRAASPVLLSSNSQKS
# Method in brief: as §1
# [10] = target: T7, FEV (Homo sapiens, UniProt Q99581 1-238); conditions: protein: recombinant; tags: N-terminal GST; dsDNA, one strand shown
# T7 sequence: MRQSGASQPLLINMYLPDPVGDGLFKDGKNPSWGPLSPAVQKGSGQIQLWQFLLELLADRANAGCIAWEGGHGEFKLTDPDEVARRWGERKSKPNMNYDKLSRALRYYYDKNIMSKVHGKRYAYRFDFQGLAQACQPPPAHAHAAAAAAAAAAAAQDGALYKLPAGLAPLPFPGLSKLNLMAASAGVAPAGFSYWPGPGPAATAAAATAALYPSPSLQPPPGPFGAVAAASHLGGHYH
# Method in brief: as §1
# [11] = target: ETV5 (Homo sapiens, UniProt P41161 1-510); conditions: protein: recombinant; tags: N-terminal GST; dsDNA, one strand shown
# Method in brief: as §1
# [12] = target: HSF1 (Homo sapiens, UniProt Q00613 1-529); conditions: protein: recombinant; tags: N-terminal GST; chain copies: 3; dsDNA, one strand shown
# Method in brief: as §1
# [13] = target: T8, SPIC (Homo sapiens, UniProt Q8N5J4 1-248); conditions: protein: recombinant; tags: N-terminal GST; dsDNA, one strand shown
# T8 sequence: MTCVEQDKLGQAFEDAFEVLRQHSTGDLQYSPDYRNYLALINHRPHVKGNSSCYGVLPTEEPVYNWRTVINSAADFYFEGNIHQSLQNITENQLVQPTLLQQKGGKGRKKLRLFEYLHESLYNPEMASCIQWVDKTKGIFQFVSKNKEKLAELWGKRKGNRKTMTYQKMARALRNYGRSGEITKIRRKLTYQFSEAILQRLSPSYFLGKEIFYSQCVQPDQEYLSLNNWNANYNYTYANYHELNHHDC
# Method in brief: as §1
# [14] = target: ELF4 (Homo sapiens, UniProt Q99607 1-663); conditions: protein: recombinant; tags: N-terminal GST; dsDNA, one strand shown
# Method in brief: as §1
# [15] = target: T9, ELK4 (Homo sapiens, UniProt P28324-2 1-405); conditions: protein: recombinant; tags: N-terminal GST; dsDNA, one strand shown
# T9 sequence: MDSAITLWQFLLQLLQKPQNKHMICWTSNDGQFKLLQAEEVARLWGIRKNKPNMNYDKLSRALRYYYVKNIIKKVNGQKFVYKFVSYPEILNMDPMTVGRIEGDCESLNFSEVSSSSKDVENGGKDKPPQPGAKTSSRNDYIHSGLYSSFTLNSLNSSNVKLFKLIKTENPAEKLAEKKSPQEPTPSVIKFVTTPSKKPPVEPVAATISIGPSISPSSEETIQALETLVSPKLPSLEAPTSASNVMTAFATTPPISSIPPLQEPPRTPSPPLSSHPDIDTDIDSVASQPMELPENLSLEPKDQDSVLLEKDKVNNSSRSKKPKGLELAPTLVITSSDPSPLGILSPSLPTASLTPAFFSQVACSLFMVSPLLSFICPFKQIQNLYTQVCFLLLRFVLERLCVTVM
# Method in brief: as §1
# [16] = target: T10, ETV2 (Homo sapiens, UniProt O00321 1-342); conditions: protein: recombinant; tags: N-terminal GST; dsDNA, one strand shown
# T10 sequence: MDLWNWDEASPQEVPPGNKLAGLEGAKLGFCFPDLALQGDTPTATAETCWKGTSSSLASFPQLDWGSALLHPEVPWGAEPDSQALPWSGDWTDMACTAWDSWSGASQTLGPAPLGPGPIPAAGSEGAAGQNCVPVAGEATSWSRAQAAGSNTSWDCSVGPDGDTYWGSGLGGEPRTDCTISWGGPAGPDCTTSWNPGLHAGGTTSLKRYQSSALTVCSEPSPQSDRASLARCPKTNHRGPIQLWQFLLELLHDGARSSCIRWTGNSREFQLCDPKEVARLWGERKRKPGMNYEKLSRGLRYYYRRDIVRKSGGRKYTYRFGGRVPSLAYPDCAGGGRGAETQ
# Method in brief: as §1
# [17] = target: T11, ELF3 (Homo sapiens, UniProt P78545 1-371); conditions: protein: recombinant; tags: N-terminal GST; dsDNA, one strand shown
# T11 sequence: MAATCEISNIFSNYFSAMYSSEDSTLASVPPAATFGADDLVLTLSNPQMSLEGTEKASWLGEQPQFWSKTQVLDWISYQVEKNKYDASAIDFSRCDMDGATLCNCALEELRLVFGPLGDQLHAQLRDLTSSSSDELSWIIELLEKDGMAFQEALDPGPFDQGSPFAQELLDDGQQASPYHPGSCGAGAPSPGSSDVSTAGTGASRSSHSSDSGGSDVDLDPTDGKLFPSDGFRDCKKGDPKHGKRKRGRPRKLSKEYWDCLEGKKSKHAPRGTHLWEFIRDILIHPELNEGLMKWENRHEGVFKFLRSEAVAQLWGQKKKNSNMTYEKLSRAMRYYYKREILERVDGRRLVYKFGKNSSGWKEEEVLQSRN
# Method in brief: as §1
# [18] = target: ETV1 (Homo sapiens, UniProt P50549 1-477); conditions: protein: recombinant; tags: N-terminal GST; dsDNA, one strand shown
# Method in brief: as §1
# ETV1, sequence (P50549 whole entry): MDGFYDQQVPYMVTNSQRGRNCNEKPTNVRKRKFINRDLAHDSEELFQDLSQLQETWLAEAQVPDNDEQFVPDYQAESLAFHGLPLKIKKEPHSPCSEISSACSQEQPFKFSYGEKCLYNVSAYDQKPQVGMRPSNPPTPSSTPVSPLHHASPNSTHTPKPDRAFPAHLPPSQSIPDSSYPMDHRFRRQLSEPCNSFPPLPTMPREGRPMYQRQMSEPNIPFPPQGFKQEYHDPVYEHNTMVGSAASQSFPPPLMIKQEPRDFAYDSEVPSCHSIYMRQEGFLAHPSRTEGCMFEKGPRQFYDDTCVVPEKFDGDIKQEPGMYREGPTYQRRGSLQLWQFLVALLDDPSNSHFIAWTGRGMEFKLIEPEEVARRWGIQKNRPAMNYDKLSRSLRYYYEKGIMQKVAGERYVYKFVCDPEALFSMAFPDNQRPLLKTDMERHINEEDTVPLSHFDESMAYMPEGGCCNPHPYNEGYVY
# SPIB, sequence (Q01892 whole entry): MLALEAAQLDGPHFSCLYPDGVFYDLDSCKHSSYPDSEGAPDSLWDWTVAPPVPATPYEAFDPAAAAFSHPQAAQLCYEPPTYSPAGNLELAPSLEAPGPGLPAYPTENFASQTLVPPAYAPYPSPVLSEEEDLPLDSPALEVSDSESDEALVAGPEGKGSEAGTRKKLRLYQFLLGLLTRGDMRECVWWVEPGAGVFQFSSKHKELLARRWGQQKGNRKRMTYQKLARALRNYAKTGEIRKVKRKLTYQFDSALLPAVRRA
# ETV5, sequence (P41161 whole entry): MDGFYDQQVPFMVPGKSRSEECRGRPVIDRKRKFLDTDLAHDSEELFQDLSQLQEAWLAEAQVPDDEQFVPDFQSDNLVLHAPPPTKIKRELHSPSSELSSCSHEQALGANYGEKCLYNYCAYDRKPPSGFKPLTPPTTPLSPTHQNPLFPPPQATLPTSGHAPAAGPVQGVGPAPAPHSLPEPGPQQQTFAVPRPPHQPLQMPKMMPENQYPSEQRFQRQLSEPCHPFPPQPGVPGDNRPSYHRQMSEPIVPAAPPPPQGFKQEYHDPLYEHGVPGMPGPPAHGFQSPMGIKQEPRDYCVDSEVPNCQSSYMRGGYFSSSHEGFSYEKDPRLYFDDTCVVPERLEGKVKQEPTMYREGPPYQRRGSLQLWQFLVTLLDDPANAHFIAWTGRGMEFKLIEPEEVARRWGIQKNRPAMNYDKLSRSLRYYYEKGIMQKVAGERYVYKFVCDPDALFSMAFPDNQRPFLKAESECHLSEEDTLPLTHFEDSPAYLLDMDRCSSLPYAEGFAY
# ELF4, sequence (Q99607 whole entry): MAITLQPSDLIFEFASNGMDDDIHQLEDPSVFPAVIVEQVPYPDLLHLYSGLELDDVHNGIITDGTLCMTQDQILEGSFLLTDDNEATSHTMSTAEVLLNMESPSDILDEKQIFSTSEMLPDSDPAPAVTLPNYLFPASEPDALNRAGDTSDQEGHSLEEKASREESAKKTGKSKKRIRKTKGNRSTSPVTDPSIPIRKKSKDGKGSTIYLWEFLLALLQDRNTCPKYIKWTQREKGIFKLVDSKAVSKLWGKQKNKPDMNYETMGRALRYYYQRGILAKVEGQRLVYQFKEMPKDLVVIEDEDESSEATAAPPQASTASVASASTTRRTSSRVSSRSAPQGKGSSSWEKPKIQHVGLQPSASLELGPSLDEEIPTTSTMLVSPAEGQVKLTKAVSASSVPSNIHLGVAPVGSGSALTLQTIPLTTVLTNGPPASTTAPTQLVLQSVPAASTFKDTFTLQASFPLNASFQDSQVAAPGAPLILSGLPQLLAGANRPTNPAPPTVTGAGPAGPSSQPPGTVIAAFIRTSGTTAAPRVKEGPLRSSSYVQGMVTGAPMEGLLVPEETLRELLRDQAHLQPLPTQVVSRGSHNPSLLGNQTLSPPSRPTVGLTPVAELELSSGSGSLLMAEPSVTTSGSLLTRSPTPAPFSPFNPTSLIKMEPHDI
# ELF1, sequence (P32519 whole entry): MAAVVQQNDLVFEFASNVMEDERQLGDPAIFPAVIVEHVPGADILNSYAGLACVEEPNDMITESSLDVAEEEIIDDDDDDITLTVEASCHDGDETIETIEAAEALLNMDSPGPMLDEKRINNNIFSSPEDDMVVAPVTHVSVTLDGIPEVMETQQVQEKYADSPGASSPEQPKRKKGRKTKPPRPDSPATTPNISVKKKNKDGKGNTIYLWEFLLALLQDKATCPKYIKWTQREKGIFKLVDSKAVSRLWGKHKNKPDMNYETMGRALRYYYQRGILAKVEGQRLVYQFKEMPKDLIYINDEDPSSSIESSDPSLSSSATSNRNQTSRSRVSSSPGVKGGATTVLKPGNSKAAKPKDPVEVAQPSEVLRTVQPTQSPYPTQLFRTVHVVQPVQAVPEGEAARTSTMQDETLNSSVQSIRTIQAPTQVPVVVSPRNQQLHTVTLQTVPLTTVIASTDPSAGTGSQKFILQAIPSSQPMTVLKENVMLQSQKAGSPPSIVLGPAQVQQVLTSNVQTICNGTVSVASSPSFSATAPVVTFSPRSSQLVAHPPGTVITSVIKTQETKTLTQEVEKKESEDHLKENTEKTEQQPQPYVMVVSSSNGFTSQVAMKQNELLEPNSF
# HSF1, sequence (Q00613 whole entry): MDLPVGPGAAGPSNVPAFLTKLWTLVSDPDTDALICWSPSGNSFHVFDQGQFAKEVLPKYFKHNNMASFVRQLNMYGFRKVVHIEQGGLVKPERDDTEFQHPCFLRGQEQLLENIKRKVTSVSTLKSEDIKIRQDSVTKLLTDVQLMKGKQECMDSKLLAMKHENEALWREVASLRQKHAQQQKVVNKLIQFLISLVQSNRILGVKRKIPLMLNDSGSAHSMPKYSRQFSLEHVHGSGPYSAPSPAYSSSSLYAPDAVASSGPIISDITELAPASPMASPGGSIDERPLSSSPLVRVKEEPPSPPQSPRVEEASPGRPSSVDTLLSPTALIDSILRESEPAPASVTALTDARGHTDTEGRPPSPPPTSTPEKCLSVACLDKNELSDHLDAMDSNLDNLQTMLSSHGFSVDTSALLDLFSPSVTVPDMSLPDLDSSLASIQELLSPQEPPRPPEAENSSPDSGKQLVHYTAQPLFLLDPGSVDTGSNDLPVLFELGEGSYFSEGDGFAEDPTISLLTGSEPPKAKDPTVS
sequence,measurement,setting,value
CCTGCA,binding signal,[1],"1.28 fold enrichment (6-mer frequency, TF over GST control)"
same,binding signal,[2],"1.3 fold enrichment (6-mer frequency, TF over GST control)"
same,binding signal,[3],"1.19 fold enrichment (6-mer frequency, TF over GST control)"
same,binding signal,[4],"1.23 fold enrichment (6-mer frequency, TF over GST control)"
same,binding signal,[5],"1.36 fold enrichment (6-mer frequency, TF over GST control)"
same,binding signal,[6],"1.42 fold enrichment (6-mer frequency, TF over GST control)"
same,binding signal,[7],"1.17 fold enrichment (6-mer frequency, TF over GST control)"
same,binding signal,[8],"1.24 fold enrichment (6-mer frequency, TF over GST control)"
same,binding signal,[9],"1.23 fold enrichment (6-mer frequency, TF over GST control)"
same,binding signal,[10],"1.26 fold enrichment (6-mer frequency, TF over GST control)"
same,binding signal,[11],"1.39 fold enrichment (6-mer frequency, TF over GST control)"
same,binding signal,[12],"1.11 fold enrichment (6-mer frequency, TF over GST control)"
same,binding signal,[13],"1.15 fold enrichment (6-mer frequency, TF over GST control)"
same,binding signal,[14],"1.3 fold enrichment (6-mer frequency, TF over GST control)"
same,binding signal,[15],"1.27 fold enrichment (6-mer frequency, TF over GST control)"
same,binding signal,[16],"1.22 fold enrichment (6-mer frequency, TF over GST control)"
same,binding signal,[17],"1.68 fold enrichment (6-mer frequency, TF over GST control)"
same,binding signal,[18],"1.28 fold enrichment (6-mer frequency, TF over GST control)"

# From paper PMC7862700, “An all-to-all approach to the identification of sequence-specific readers for epigenetic DNA modifications on cytosine”
